Data on 109 compounds can be found in PubChem BioAssay AID2546 (National Center for Advancing Translational Sciences (NCATS), 2010).

Screen size: about 310,000 compounds; about 11,000 (3.5%) were called active. Roughly 8% stayed inconclusive and do not appear here. Shown is part of a subset that was picked to be rich in actives. A call without a number means that no potency is given here. A number with no mark means an inactive call. Calls come from the whole dose curve; as a rule, active = well fitted inhibition curve with a large enough effect; inconclusive = small, poorly fitted or top-dose-only effect, or effect the other way; inactive = flat fitted curve, though single readings scatter.
Potency is the fitted concentration of half-maximal effect.

This assay can be described thus: VP16 counterscreen qHTS for inhibitors of ROR gamma transcriptional activity.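 Note: Gal4-VP16 expression switched on by copper sulfate through the metallothionein promoter; nearly all actives have a fitted effect of over 50% in size.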 To be noted: Drosophila S2 Gal4-VP16 UAS-luciferase, luminescence, 20 h; series mostly up to 53.6 µM.
As to `CCN(CC)c1ccc(/C=N/Nc2nc(C)cc(=O)[nH]2)cc1`, the Potency entry was “inactive”. As to `Cc1cc(C)nc(-n2nc(C)cc2NC(=O)c2ccc(F)cc2F)n1`, the Potency is 3.16 µM (active).

As for `O=S(=O)(NC1CCCCC1N1CCCCC1)c1ccc(Cl)cc1` (centres undefined), the Potency entry was “inactive”.

With `COc1ccc(C(=O)CSc2nnc(-c3ccco3)o2)cc1`, the Potency result was “inactive”.

In the case of `COc1cc(/C=C/CO)cc(OC)c1O[C@@H]1O[C@H](CO)[C@@H](O)[C@H](O)[C@H]1O`, the Potency entry was “inactive”. On the same count and under the same terms, the same measure for `O=C(NCCOCc1ccc(Cl)cc1)c1ncn[nH]1`: “inactive”. With `CC(NC(=S)Nc1ccc(OC(F)F)cc1)c1ccc(F)cc1` (centres undefined), the Potency was 12.6 µM (active).

Turning to `C/C(=N\c1nc2ccccc2n1C)c1cc(Cl)ccc1O`, the Potency result was “inactive”. On to `Cc1cc(=O)n2[nH]c(-c3cccc(Cl)c3)cc2n1`, for which the Potency result is “inactive”. On to `CCCCn1c(=S)[nH]c2ccccc2c1=O`, for which the Potency is 5.01 µM (active). Same read-out and setting: under `Cc1cc(=O)n2nc(N3CCC(C(=O)Nc4c(F)c(F)c(F)c(F)c4F)CC3)sc2n1` stands “inactive”; under `CN(Cc1ccccn1)Cc1nc(-c2ccc(Cl)cc2)no1`, “inactive”. In the case of `Oc1cccc(/C=N/Nc2ccc(Cl)nn2)c1O`, the Potency was 2.82 µM (active). Take `CC(C)(C)Cc1nnc(NC(=O)c2cc(-c3ccccc3)nc3ccccc23)s1`: the Potency is 12.6 µM (active). Consider `CCOc1c(Br)cc(/C=C2\C(=O)N(CCC#N)N=C2C)cc1OC`, for which the Potency is 11.2 µM (active).

Take `Cc1cc(C)n(CC(O)COc2ccc(C(C)(C)C)cc2)n1` (centres undefined): the Potency result is “inactive”. As for `CCN(CC)CCN(C(=O)c1ccc(S(=O)(=O)N2CCOCC2)cc1)c1nc2cc3c(cc2s1)OCCO3`, the Potency entry was “inactive”. As for `Cc1nonc1NC(=O)c1ccccc1Br`, the Potency entry was “inactive”. As for `COc1ccc(NC(=O)CCCN2C(=O)C(c3ccccc3)Oc3cccnc32)cc1` (centres undefined), the Potency entry is “inactive”.

On to `Cc1cc2[nH]ncc2cc1NC(=S)NC(=O)c1ccccc1`, for which the Potency result was “inactive”. As for `NC(N)=Nc1nc(-c2ccccc2)c2cc(Cl)ccc2n1`, the Potency result was “inactive”. Take `Cc1cccc(NC(=S)N2CCCC(c3nc4ccccc4[nH]3)C2)c1` (centres undefined): the activity, negative = inhibition is 5.42% [at 10 µM].

`COc1cccc(-c2nc3n(n2)C(c2ccccc2Cl)C(C(N)=O)=C(C)N3)c1` (centres undefined): the Potency entry was “inactive”. On the same count and under the same terms, the same measure for `COc1cccc(-c2nnc(NC(=O)c3ccc(S(=O)(=O)N(CC(C)C)CC(C)C)cc3)o2)c1`: 0.355 µM (active); for `CC(NC(=S)Nc1ccccc1)C1COc2ccccc2O1` (centres undefined): 5.01 µM (active).

In the case of `COc1ccc(C(=O)NC(=S)NC2CCCCC2)cc1`, the Potency is 6.31 µM (active). On the same count and under the same terms, the same measure for `O=C(CCc1ccccc1)NNC(=O)c1ccc(Br)cc1`: “inactive”. On the same count and under the same terms, the same measure for `O=C(c1cc(COc2ccc(F)c(F)c2)on1)N1CCOCC1`: “inactive”; for `O=C(CO/N=C/c1ccccc1OC(F)F)NC1CCCC1`: “inactive”; for `O=C(Nc1cccc(-c2cscn2)c1)C1CCN(Cc2ccsc2)CC1`: “inactive”. As to `S=C(NCCC1=CCCCC1)Nc1ccccc1`, the Potency is 5.62 µM (active). On to `Cc1ccc(N/C=C/C(=O)c2ccccc2)cc1C`, for which the Potency entry was “inactive”. Turning to `COc1ccc(NC(=O)CS(=O)(=O)c2ccccc2)cc1`, the Potency entry was “inactive”. On to `Cc1nc(=O)c(-c2ccccc2)c(C)n1-c1ccc(Br)cc1`, for which the Potency entry was “inactive”. Still for that read-out and setting: the same measure for `CCOc1ccc(C(C(=O)NC2CCCC2)N(C(=O)c2snc(C(N)=O)c2N)C2CCCC2)cc1` (centres undefined): “inactive”; for `COc1cc(SC)ccc1C(=O)NCCOc1ccccc1Cl`: “inactive”.

As to `CCOc1ccc(C(=O)NC(=S)Nc2ccc(N3CCOCC3)c(Cl)c2)cc1[N+](=O)[O-]`, the Potency was 3.98 µM (active). The same measure, in the same setting: under `COc1cc(OC)c(OC)cc1/C=N/Nc1ncnc2c1[nH]c1ccc(C)cc12` stands “inactive”; under `CC(=O)Nc1ccc(S(=O)(=O)NNC(=O)CCc2ccccc2)cc1`, “inactive”. For `C/C(=N\Nc1ncc(Cl)cc1Cl)c1ccc(S(=O)(=O)NCc2ccco2)cc1`, the Potency was 3.16 µM (active).

Consider `COc1ccc(CN2CN(C3CCCC3)CSC2=S)cc1`, for which the Potency was 11.2 µM (active). Regarding `Cc1ccnc(NS(=O)(=O)c2ccc(NC(=O)c3ccc(S(=O)(=O)N4CCOCC4)cc3)cc2)n1`, the Potency result was “inactive”. Turning to `CS(=O)(=O)N(CC(=O)N1CCOCC1)c1cccc(Cl)c1Cl`, the Potency result is “inactive”. Take `c1csc(-c2nc(-c3ccncc3)no2)c1`: the Potency result was “inactive”. For `O=C(CC1C(=O)NCCN1C(=O)c1ccc([N+](=O)[O-])cc1)Nc1cccc(Cl)c1` (centres undefined), the Potency entry was “inactive”. On to `CCCOc1ccc(C2=CSC3=NCCN23)cc1Cl`, for which the Potency result was “inactive”.

As for `CCCCNC(=O)CCn1c(=S)[nH]c2cc3c(cc2c1=O)OCO3`, the Potency entry is “inactive”.

Turning to `CCOC(=O)[C@@H]1[C@H]2COc3cc(OC)ccc3[C@@H]2N2C(=O)N(c3cccc(C)c3)C(=O)[C@@]12C`, the Potency entry was “inactive”. As to `CCCn1c(C(Cc2ccccc2)NC(=O)COC)nc2ccccc21` (centres undefined), the Potency result was “inactive”. As to `O=C(N/N=C/c1ccoc1)c1ccc(Cl)cc1Cl`, the Potency result is “inactive”. As to `Cc1ccccc1CNC(=O)CCC(=O)N1Cc2ccccc2Oc2ncccc21`, the Potency result was “inactive”.

In the case of `C[C@H]1[C@H]2c3nc4ccccc4n3C[C@H]1ON2C1CCCCC1`, the Potency result is “inactive”. `O=C(c1ccc2nc(N3CCOCC3)sc2c1)N1CCN(c2ccc(Cl)cc2)CC1`: the Potency result is “inactive”. Consider `O=C1/C(=C\c2ccsc2)NC(=S)N1c1ccccc1`, for which the Potency is 22.4 µM (active).

`COc1ccc(CCn2ccc(O)c(Cc3ccc(Cl)cc3Cl)c2=O)cc1OC`: the activity, negative = inhibition is 7.07% [at 10 µM].

In the case of `COC(=O)c1cc(NC(=O)Cc2ccccc2[N+](=O)[O-])ccc1Cl`, the Potency result is “inactive”.

In the case of `COC(=O)c1ccc(COC(=O)c2cnc(Cl)c(Cl)c2)cc1`, the Potency result is “inactive”. Regarding `CC(C)c1ccc(NC(=S)NC2CC3C=CC2C3)cc1` (centres undefined), the Potency is 11.2 µM (active).

In the case of `COc1ccc(C(=O)NCC(=O)N/N=C/c2ccc([N+](=O)[O-])o2)cc1OC`, the Potency entry was “inactive”. On the same count and under the same terms, under `CCn1c(=O)c2ccccc2n(CC(=O)N2CCCc3ccccc32)c1=O` stands “inactive”; under `Cc1nc2ccccc2c(=O)n1Cc1ccc([N+](=O)[O-])cc1`, “inactive”; under `COc1ccccc1CNC(=O)C1CCN(S(=O)(=O)c2ccc3c(c2)CC(C)N3C(=O)C2CC2)CC1` (centres undefined), “inactive”. For the compound `O=C(O)CCn1c(Cc2ccccc2)nc2ccccc21`, the Potency result is “inactive”. For `CCOC(=O)c1cc2c(nc1NC(=S)Nc1ccccc1)CC(C)(CC)OC2` (centres undefined), the Potency is 7.94 µM (active).

`CCOc1ccc2[nH]c(C(=O)N/N=C/c3cccc(OC)c3OC)cc2c1`: the Potency result is “inactive”. Regarding `CCOC(=O)N1CCN(C(=O)c2ccc3c(=O)n(CCc4ccc(OC)c(OC)c4)c(=O)[nH]c3c2)CC1`, the Potency entry is “inactive”. Consider `CCc1ccc(OCC(=O)N(Cc2ccccc2)C2CCS(=O)(=O)C2)cc1` (centres undefined), for which the Potency entry is “inactive”. Take `COC(=O)CSc1nnc(NC(=O)CCc2ccccc2)s1`: the Potency entry is “inactive”. Same read-out and setting: the same measure for `CN(C)CCNC(=O)c1[nH]nc2c1CCc1ccccc1-2`: “inactive”; for `COc1ccc(NC(=O)CCNC(=O)Cn2cnc3sc4c(c3c2=O)CCCC4)cc1OC`: “inactive”; for `O=C(N/N=C/c1cc([N+](=O)[O-])ccc1O)/C(=C\c1cccs1)NC(=O)c1ccccc1`: 10 µM (active). With `COc1cc(C(=O)N2CCN(C3CCC(C)CC3)CC2)cc(OC)c1OC` (centres undefined), the Potency entry is “inactive”.

Take `CN(CCNC(=O)c1cc2c(-c3ccccc3F)nn(C)c2s1)C1CCCCC1`: the Potency entry is “inactive”. `Cc1ccccc1C(=O)Nc1ccc(N2CCCCCC2)cc1`: the Potency result is “inactive”. As to `COc1ccc(-c2nnc3ccc(SCc4ccccc4)nn23)cc1`, the Potency entry was “inactive”. Consider `Cc1nn(C)cc1C(=O)Nc1ccccc1Br`, for which the Potency result is “inactive”.

For the compound `O=C(O)c1ccc(N/N=C/c2ccc3ncccc3c2)cc1`, the Potency was 0.398 µM (active). As for `CCOc1cc(/C=C(/C#N)c2ccc(Cl)cc2)cc(Cl)c1OCC(=O)O`, the Potency is 0.794 µM (active). `COc1ccc(CCNC(=O)c2c(C)nn(-c3ccccc3)c2Cl)cc1`: the Potency result was “inactive”. On to `COc1ccc(CNc2nccs2)cc1`, for which the Potency entry is “inactive”.

On to `Cc1cc(C(=O)NC2CCCc3c2cnn3-c2cccc(C)c2C)c(C)o1` (centres undefined), for which the Potency result is “inactive”. For `Cc1ccc(S(=O)(=O)CC(=O)Nc2nnc(C)s2)cc1`, the Potency entry is “inactive”. On to `COc1ccc(S(=O)(=O)NCCc2cc3ccc(C)c(C)c3[nH]c2=O)cc1`, for which the Potency result was “inactive”. On to `Cc1ccccc1N1CC(C(=O)Nc2nnc(SCCC3OCCO3)s2)CC1=O` (centres undefined), for which the Potency result was “inactive”. For the compound `COc1ccc(/C=C/C(=O)NC(=S)N2CCCC(C(N)=O)C2)cc1` (centres undefined), the Potency result is “inactive”. Same read-out and setting: under `O=C(CN1CCCCCC1)Nc1c(Cl)cc(Cl)cc1Cl` stands “inactive”.

With `O=C(N/N=C/c1ccc(O)c2ccccc12)c1cccnc1`, the Potency result is “inactive”.

Consider `CNC(=O)C1CCN(S(=O)(=O)c2c(C)noc2/C=C/c2cccc(C)c2)CC1`, for which the Potency result was “inactive”. `COc1ccccc1CN1CC(C(=O)NCCc2cn[nH]c2)CCC1=O` (centres undefined): the Potency entry was “inactive”. Take `COc1ccc(/C=N/OCc2ccccc2C#N)c(OC)c1`: the Potency entry was “inactive”. In the case of `Cc1ccccc1OCC(=O)Nc1nnc(S(=O)(=O)N2CCCC2)s1`, the Potency entry was “inactive”. The same measure, in the same setting: the same measure for `O=C(c1cccc(Cl)c1)N1CCN(Cc2ccccc2)CC1`: “inactive”.

Turning to `Cc1c(Cl)cccc1NC(=S)NCc1ccc2c(c1)OCO2`, the Potency was 11.2 µM (active). Regarding `COc1cccc(N(CC(=O)NCc2ccccc2)C(=O)CCC(=O)Nc2nccs2)c1`, the Potency entry was “inactive”. Regarding `COc1ccc(N(C(=O)c2cccnc2)S(=O)(=O)c2ccc(OC)c(OC)c2)cc1`, the Potency result is “inactive”. On the same count and under the same terms, the same measure for `COc1ccc(C2(O)C(=O)Nc3ccccc32)cc1` (centres undefined): “inactive”; for `FC(F)(F)c1nc2ccccc2nc1N/N=C/c1ccc(Cl)cc1`: 10 µM (active); for `COc1cc(Nc2nc3ccc(Cl)cc3n3cnnc23)cc(OC)c1OC`: “inactive”. `Cc1ccc(C(=O)COC(=O)CCN2C(=O)C3C4CCC(C4)C3C2=O)cc1C` (centres undefined): the Potency result was “inactive”. On the same count and under the same terms, the same measure for `COc1ccc(CCNC(=O)CS(=O)(=O)Cc2nc(-c3ccc(C)cc3)oc2C)cc1OC`: “inactive”. Turning to `COc1ccc2cc(C(=O)C3CCCN(C(=O)c4sc(C)nc4C)C3)ccc2c1` (centres undefined), the Potency result is “inactive”. As for `CCCn1nc(NC(=O)C(C)C)c2cc3cc(OC)ccc3nc21`, the Potency result is “inactive”. Take `C/C(=N/OC(=O)c1ccc(Br)cc1)c1ccc(C)cc1`: the Potency result was “inactive”.

As to `Cc1cc(N/C=C\C(=O)c2ccc(Cl)c(Cl)c2)no1`, the Potency result is “inactive”. For the compound `COC(=O)c1cccnc1NC(=S)NC(C)C`, the Potency is 4.47 µM (active). Regarding `C/C(=N\NC(=S)Nc1ccc(C)cc1)c1cc2ccccc2o1`, the Potency is 0.794 µM (active). Consider `CC1CCCCN1C(=S)NCc1ccccc1` (centres undefined), for which the Potency result is “inactive”. For `Cc1c(Cl)c([N+](=O)[O-])nn1Cc1ccc(C(=O)N/N=C\c2cc(Cl)ccc2O)o1`, the Potency was 11.2 µM (active).

As to `CCOCCCN1C(=O)C2C(C(=O)Nc3ccc(OCC)cc3)C3C=CC2(O3)C1C(=O)NC1CCCCC1` (centres undefined), the Potency entry is “inactive”.
